Lmaj promast – inhibitors of Leishmania major promastigote growth. Leishmania major promastigotes, resazurin fluorescence viability. inhibition, % at 10 µM. 9% of 200,000 active; in the data active = inhibition above about 50%;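 note: promastigotes grown with compound for 44 hours at 28 °C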
bCat KO growth – beta-catenin-lacking colon tumor cell growth suppression | HCT116 beta-catenin knockout viability, CellTiter-Glo, 60 h; stronger effect = lower value | viability, % at 10 µM | 1.5% of 140,000 active | AID 818;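 active = viability at or under a set limit, the compound median less 4 SD, cut at about 6% in these data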
HCT116 PTEN-null – growth suppressors of cells with PTEN tumor suppressor deletion. 1.2% of 140,000 active. HCT116 PTEN-null viability, CellTiter-Glo, 60 h; stronger effect = lower value. viability, % at 10 µM. AID 827;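 active = viability at or below a set limit, 4 SD under the median of all tested compounds, cut at about 3.7% in these data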;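 note: PTEN knockout HCT116 line with beta catenin targeted HCT116 as companion control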
p97 ATPase inh – inhibitors of human p97 ATPase; P55072; recombinant p97 ATPase, Kinase-Glo ATP luminescence, 3 h; inhibition, % at 8 µM; 0.42% of 220,000 active; in the data active = inhibition above about 15%
Insulin prom inh – TRM-6 insulin promoter activity inhibition | TRM-6 cells (human fetal islet line), insulin promoter-eGFP reporter, imaging; reporter expression induced with tamoxifen | inhibition, % at 2 µM | 0.9% of 130,000 active | AID 1273;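 active = inhibition above the mean plus 3 SD, with well images judged a real hit on visual review, cut at about 60% in these data, passing the limit was not always enough; inconclusive = inhibition over the cutoff but images rejected on review; inactive = inhibition not above the cutoff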
ROMK primary – modulates human ROMK potassium channel activity. P48048. Tet-inducible ROMK, thallium flux fluorescence; actives lie on both sides. B-score at 10 µM. 2% of 130,000 active;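 active = signal ratio slope over the read window, or its plate-corrected B-score, at least 3 SD from the plate mean, either direction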;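 note: B-score of the F/F0 ratio slope over 7 to 12 s after thallium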
Target sequence (P48048 whole entry, looked up): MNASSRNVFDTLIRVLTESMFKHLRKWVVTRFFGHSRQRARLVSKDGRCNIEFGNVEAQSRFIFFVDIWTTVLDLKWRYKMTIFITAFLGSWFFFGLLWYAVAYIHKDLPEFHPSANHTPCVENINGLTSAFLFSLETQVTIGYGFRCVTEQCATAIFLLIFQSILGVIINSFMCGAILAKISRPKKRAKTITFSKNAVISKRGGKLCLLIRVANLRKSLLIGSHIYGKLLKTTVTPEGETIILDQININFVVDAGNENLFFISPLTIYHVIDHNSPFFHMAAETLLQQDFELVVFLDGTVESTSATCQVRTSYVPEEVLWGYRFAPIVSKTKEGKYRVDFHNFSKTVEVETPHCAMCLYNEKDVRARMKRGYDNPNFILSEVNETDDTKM
ROMK retest – retested hit modulating human ROMK potassium channel | 54% of 3,000 active | ROMK thallium flux, fluorescence ratio; stronger effect = lower value | normalized thallium flux (F/F0 slope) at 10 µM | shares compounds with ROMK primary;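 active = Flux at 10 µM at least 3 SD below or above vehicle control mean in one or both replicates; inconclusive = no clear call, values can overlap the other calls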
Large screens that a line does not name were inactive (follow-up assays come after a bar, where shown). Hits are enriched below; roughly 10% of the tested compounds scored in any of these assays.

Clc1ccc(-c2nnc(CSc3nnc(-c4cccs4)n3Cc3ccccc3)o2)cc1	none | ROMK retest inactive
O=C(O)CSc1c(-c2cccs2)[nH]c2ccccc12	none (no result: ROMK primary)
CCCCOC(=O)CCNc1n[nH]c(=O)[nH]c1=O	none (no result: ROMK primary) | ROMK retest inactive
C=C(C)COc1ccc(-c2[nH]ncc2-c2ccc(OC)c(OC)c2)c(O)c1	ROMK primary 3.8 (no result: Insulin prom inh) | ROMK retest inactive
Cc1oc(-c2cc(F)cc(F)c2)nc1CN1CCSCC1	none (no result: bCat KO growth, HCT116 PTEN-null, Insulin prom inh)
Clc1ccc(C(c2nnnn2C2CCCC2)N2CCSCC2)cc1 (centres undefined)	none
COCCNC(=O)/C(C#N)=C/c1ccc(SC)cc1	ROMK primary -3.92 (no result: bCat KO growth, HCT116 PTEN-null) | ROMK retest 0.0493
CC(=O)N1CCCC(C(=O)c2ccc3c4c(cccc24)CC3)C1 (centres undefined)	none (no result: bCat KO growth, HCT116 PTEN-null)
Cc1ccccc1CN1CCc2c(OCC(=O)N3CCCc4ccccc43)cccc2C1=O	Lmaj promast 96.3 | ROMK retest inactive
COc1ccc(CN2CCSCC2)cc1C	Lmaj promast 78, ROMK primary 3.3 | ROMK retest inactive
O=C(COC(=O)c1ccc(Cl)nc1)Nc1cc(S(=O)(=O)N2CCCCC2)ccc1Cl	none (no result: bCat KO growth, HCT116 PTEN-null, Insulin prom inh)
CCOC(=O)c1sc(N)c(C(=O)Nc2ccccc2)c1C	none (no result: bCat KO growth, HCT116 PTEN-null, Insulin prom inh)
CCn1c(=O)n(CC)c2cc(S(=O)(=O)N3CCc4ccccc43)ccc21	Lmaj promast 87 (no result: ROMK primary) | ROMK retest inconclusive
CC1CCC(C(C)C)C(OC(=O)CSc2nc(N)cc(=O)[nH]2)C1 (centres undefined)	none (no result: ROMK primary)
O=C(Nc1ccccc1N1CCCCC1)c1ccc(-c2cccc(Cl)c2)o1	none
Cc1ccccc1N1C(=O)c2sc3nc4c(c(=O)n3c2C1=O)CCC4	ROMK primary -3.13 | ROMK retest inactive
C[C@H]1[C@H](C)CC[C@]2(C)CC[C@]3(C)C(=CC[C@@H]4[C@@]5(C)CC[C@@H](O)[C@](C)(C(=O)O)[C@@H]5CC[C@]43C)[C@H]12	none (no result: Lmaj promast, bCat KO growth, HCT116 PTEN-null, p97 ATPase inh, Insulin prom inh, ROMK primary) | ROMK retest inactive
O=C(CCl)NC(Cc1ccccc1)c1ccccc1 (centres undefined)	none (no result: bCat KO growth, HCT116 PTEN-null) | ROMK retest inactive
O=C(Nc1ccc(O)cc1)C1CC=CCC1 (centres undefined)	none (no result: Insulin prom inh, ROMK primary) | ROMK retest inactive
CC(C)CNC(=O)CN(c1cccc(Cl)c1)S(C)(=O)=O	none (no result: bCat KO growth, HCT116 PTEN-null, Insulin prom inh)
O=C1CC(c2ccccc2F)c2c(c3ccccc3[nH]c2=O)O1 (centres undefined)	none (no result: Lmaj promast, bCat KO growth, HCT116 PTEN-null, Insulin prom inh, ROMK primary)
CCOC(=O)c1ccc2nc(NC(=O)c3cccs3)sc2c1	none (no result: ROMK primary) | ROMK retest inactive
CN1CCN(C2=CC3=CC(=C(C#N)C#N)CCC3CC2)CC1 (centres undefined)	none (no result: bCat KO growth, HCT116 PTEN-null, ROMK primary)
CC1CCC(C(C)C)C(OC(=O)Cn2c(-c3ccccc3)[n+](C)c3ccccc32)C1 (centres undefined)	Lmaj promast 100, bCat KO growth 1.4, HCT116 PTEN-null 1.9, ROMK primary -6.3 | ROMK retest 0.039
NC(=O)CSc1nc(-c2ccccc2)nc2c1CCCC2	none (no result: bCat KO growth, HCT116 PTEN-null)
CCN(CC)CCCNC(=O)c1cc2c(-c3ccc(Cl)cc3)nn(C)c2s1	Lmaj promast 100, bCat KO growth 0.8, HCT116 PTEN-null 1.6 (no result: Insulin prom inh, ROMK primary) | ROMK retest 0.059
O=C1c2cccc3c(N4CCCCC4)ccc(c23)C(=O)N1c1cccc(O)c1	ROMK primary -3.65 (no result: bCat KO growth, HCT116 PTEN-null) | ROMK retest inconclusive
COc1ccc(/C=C2/C(=O)OCc3cc(OC)c(OC)cc32)cc1	ROMK primary 2.6 | ROMK retest inactive
O=C(NCc1nnc2c3ccccc3c(-c3ccccc3)nn12)c1ccc(Cl)cc1	none (no result: ROMK primary) | ROMK retest inactive
Cc1ccc(C)c(-n2nnnc2Sc2nnnn2-c2ccccc2)c1	Lmaj promast 98, bCat KO growth 2.0, HCT116 PTEN-null 1.8, ROMK primary -4.6 (no result: Insulin prom inh) | ROMK retest 0.058
COC(=O)c1ccccc1NS(=O)(=O)c1ccc(Cl)nc1	none (no result: bCat KO growth, HCT116 PTEN-null, Insulin prom inh)
CCOC(=O)C(C)Sc1nnc(Cn2c(=O)sc3ccccc32)n1-c1ccccc1 (centres undefined)	none (no result: Insulin prom inh, ROMK primary) | ROMK retest inconclusive
CN1CCN(C(c2cccc(C(F)(F)F)c2)c2nnnn2Cc2ccccc2)CC1 (centres undefined)	none (no result: Insulin prom inh, ROMK primary)
O=C(c1cc(N2C(=O)C3C4CCC(C4)C3C2=O)ccc1Cl)N1CCCCCC1 (centres undefined)	none (no result: bCat KO growth, HCT116 PTEN-null)
CCCCCOc1ccc(Br)cc1CSC(=N)N	Lmaj promast 100.1, bCat KO growth 1.3, HCT116 PTEN-null 0.8 (no result: ROMK primary) | ROMK retest 0.0421
N=c1n(Cc2ccccc2)c2ccccc2n1Cc1ccccc1	Lmaj promast 98.8, ROMK primary -3.58 | ROMK retest inconclusive
COCCn1nnnc1C(c1cc(OC)ccc1OC)N1CCc2ccccc2C1 (centres undefined)	ROMK primary -2.1 (no result: Insulin prom inh) | ROMK retest inactive
CCN1CCN(C(CNS(=O)(=O)c2cccs2)c2cccnc2)CC1 (centres undefined)	none (no result: Lmaj promast, bCat KO growth, HCT116 PTEN-null, Insulin prom inh)
Cc1cccc(C)c1-n1cccc1/C=C1/C(=N)N2C(=NC1=O)SN=C2S(C)(=O)=O	none (no result: bCat KO growth, HCT116 PTEN-null)
COc1ccc(-n2c(O)c(/C=N/NS(=O)(=O)c3ccc(C)cc3)c3ccccc3c2=O)cc1OC	ROMK primary -5 | ROMK retest inconclusive
O=C(CSc1nnc(-c2ccc(S(=O)(=O)N3CCCC3)cc2)n1CC1CCCO1)NC1CC1 (centres undefined)	none (no result: ROMK primary) | ROMK retest inactive
c1ccc(NCc2nc3ccccc3n2CCOc2ccccc2)cc1	none
CSCCC(NS(=O)(=O)c1ccc(Cl)cc1)C(=O)O (centres undefined)	none (no result: bCat KO growth, HCT116 PTEN-null, Insulin prom inh)
CCn1c(=O)c(C)nn2c3ccccc3nc12	none (no result: ROMK primary) | ROMK retest inactive
CCOC(=O)N1CCC(NCCNC(=O)c2ccco2)CC1	none (no result: bCat KO growth, HCT116 PTEN-null, Insulin prom inh)
Cc1ccc(NC(=O)CCC(=O)c2cccs2)c(O)c1	none (no result: Lmaj promast, bCat KO growth, HCT116 PTEN-null, Insulin prom inh, ROMK primary)
Brc1ccc(N=C/C=C/C=C/Nc2ccc(Br)cc2)cc1	Insulin prom inh 79.0 (no result: ROMK primary) | ROMK retest inconclusive
O=[N+]([O-])c1cccc(-c2nc(-c3ccccc3)c(-c3cccs3)[nH]2)c1	none (no result: ROMK primary)
CC(=O)Nc1ccc(S(=O)(=O)N[C@@H](C)C(=O)OCc2cc([N+](=O)[O-])cc3c2OCOC3)cc1	none (no result: Lmaj promast, bCat KO growth, HCT116 PTEN-null, Insulin prom inh, ROMK primary)
O=[N+]([O-])c1ccc(Cc2nnc(-c3ccccc3Cl)o2)cc1	none (no result: bCat KO growth, HCT116 PTEN-null)
CC(=O)NS(=O)(=O)c1ccc(NC(=O)CSc2ccccc2)cc1	none (no result: Lmaj promast, bCat KO growth, HCT116 PTEN-null, Insulin prom inh, ROMK primary) | ROMK retest inactive
COCCCNC(=O)CC1C(=O)N(Cc2ccccc2)C(C)c2nc3ccccc3n21 (centres undefined)	ROMK primary -4.42 (no result: bCat KO growth, HCT116 PTEN-null) | ROMK retest inactive
O=C(O)CCN1C(=O)/C(=C\c2cccc(OCC(=O)Nc3ccc(Cl)cc3)c2)SC1=S	none (no result: Lmaj promast, bCat KO growth, HCT116 PTEN-null, Insulin prom inh, ROMK primary) | ROMK retest 0.053
O=c1nc(/C=C/c2cc([N+](=O)[O-])ccc2Cl)cc(C(F)(F)F)[nH]1	ROMK primary -6.05 | ROMK retest 0.0403
O=C(COc1ccccc1C(=O)NCc1ccccn1)Nc1ccc(Br)cc1	none (no result: bCat KO growth, HCT116 PTEN-null)
CCCCCCCCn1ccc(=N)cc1	none (no result: Lmaj promast, bCat KO growth, HCT116 PTEN-null, Insulin prom inh)
CCOC(=O)N1CCN(C(=O)C2CCCN(S(=O)(=O)c3cccnc3)C2)CC1 (centres undefined)	none (no result: Insulin prom inh, ROMK primary) | ROMK retest inactive

Screens: PubChem BioAssay, several laboratories
